These results are taken from PubChem BioAssay (NCI).

Test systems include NCI-H23 lung; NCI-H226 lung; NCI-H322M lung; HOP-62 NSCLC; NCI-H460 lung; NCI-H522 lung; A549/ATCC NSCLC; 786-0 renal; COLO 205 colon.
Common to all, as to assay: NCI-60 one-dose screen, 48 h (100 = growth as untreated, 0 = no growth, -100 = all killed)
What all share (conditions): 10 µM unless noted

About 83,000 compounds went through this panel and 20% of them were active in at least one assay; those are over-represented in the sample as a whole.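 Negative percent growth values reflect cell death: -40 means 40% of the cells present at the start died, and -100 means all died.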 Values without a mark were called inactive. Calls of active or inactive are those of the source. Rule for the calls: active = growth percent below 10; inactive = the rest.

Take `NC(N)=Nc1ccc(Nc2cccc(Nc3ccc(Cl)c(C(F)(F)F)c3)c2)cn1`: the growth with NCI-H23 lung is 41.7%; with NCI-H226 lung, 24.4%; in the assay with NCI-H322M lung it was -6.68% (active); in the assay on HOP-62 NSCLC, 19.5%; in the assay on NCI-H460 lung, -23.9% (active); in the assay on NCI-H522 lung, 8.21% (active). For the same compound, the growth in the assay on A549/ATCC NSCLC was 57%; in the assay on 786-0 renal, 72.6%; in the assay on COLO 205 colon, -25.1% (active).

For `CC(=O)c1cc(C(=O)N2c3ccccc3Sc3ccccc32)n2ccc3ccccc3c12`, the growth in the assay with NCI-H23 lung was 62.8%; with NCI-H226 lung it was 45.4%; in the assay with NCI-H322M lung, 61.8%; in the assay with HOP-62 NSCLC, 42.4%; with NCI-H460 lung, 30%; in the assay with NCI-H522 lung, -38% (active). The growth is 50.3% in the assay with A549/ATCC NSCLC, 38.4% in the assay with 786-0 renal and 36.3% in the assay with COLO 205 colon.

For `C#CCn1cccc1CNc1ccc(OC)cc1`, the growth in the assay with NCI-H23 lung was -88.9% (active); in the assay with NCI-H226 lung, -50.1% (active); with NCI-H322M lung it was 47%; with HOP-62 NSCLC, -45.3% (active); in the assay on NCI-H460 lung, -50.5% (active); in the assay with NCI-H522 lung it was -57.7% (active). For the same compound, the growth in the assay on A549/ATCC NSCLC is -47.6% (active); with 786-0 renal, -69.6% (active); in the assay with COLO 205 colon, -60.7% (active).

As for `O=S(=O)(Nc1ccc2c(c1)OCO2)c1ccc(-c2cnc(C3CC3)o2)cc1`, the growth in the assay with NCI-H23 lung was 42%; with NCI-H226 lung, 55.9%; with NCI-H322M lung it was 64.5%; in the assay on HOP-62 NSCLC, 43.3%; with NCI-H460 lung, 23.5%; in the assay with NCI-H522 lung, 34.4%. In addition, the figures for the growth in the assay with A549/ATCC NSCLC, in the assay with 786-0 renal and with COLO 205 colon were 43.8%, 46.2% and 35.3%, respectively.

Take `CCNC(=O)N1CCc2cc(OC)c(OCCc3ccc(OC)cc3)cc2C1c1ccc(Cl)cc1C` (stereo unspecified): the growth was 25.1% in the assay on NCI-H23 lung; 32.4% with NCI-H226 lung; 46.6% with NCI-H322M lung; 27.7% with HOP-62 NSCLC; 1.35% (active) with NCI-H460 lung; -16.2% (active) with NCI-H522 lung. Moreover, the growth was 9.93% (active) in the assay with A549/ATCC NSCLC, 9.78% (active) in the assay with 786-0 renal and 13.9% in the assay with COLO 205 colon.

For the compound `COc1cc2nc(Cl)nc(Nc3cccc(C4=Nc5c(N)nc(N)nc5NC(c5ccc(Br)cc5)C4)c3)c2cc1OC` (stereo unspecified), the growth in the assay with NCI-H23 lung was 91%; in the assay with NCI-H226 lung it was 93%; in the assay with NCI-H322M lung, 98.1%; in the assay with HOP-62 NSCLC, 43.5%; with NCI-H460 lung it was 28%; in the assay with NCI-H522 lung it was 68.2%. Also, the growth with A549/ATCC NSCLC is 55.9%; in the assay with 786-0 renal it was 64.7%; with COLO 205 colon, 66.3%.

Take `CCO/C=N/C1=C(C#N)C(c2ccc(F)cc2)c2sc3c(CC)cccc3c2O1` (stereo unspecified): the growth with NCI-H23 lung is 28.3%; in the assay on NCI-H226 lung it was 51.6%; in the assay with NCI-H322M lung, 42.6%; in the assay with HOP-62 NSCLC, 48.6%; with NCI-H460 lung, 3.42% (active); in the assay with NCI-H522 lung, 8.86% (active). The growth is 24.6% with A549/ATCC NSCLC, 26.3% in the assay on 786-0 renal and 12.6% in the assay on COLO 205 colon.

Consider `CCN(CC)CCn1c2ccc(O)cc2c2sc3cc(OC)ccc3c(=O)c21`, for which the growth is 28.5% with NCI-H23 lung; 72.6% with NCI-H226 lung; 26.2% with NCI-H322M lung; 26.2% in the assay on HOP-62 NSCLC; 1.49% (active) in the assay with NCI-H460 lung; 30.1% with NCI-H522 lung. Further, the growth was 13.2% in the assay with A549/ATCC NSCLC, 33.3% in the assay with 786-0 renal and 17.9% in the assay with COLO 205 colon.

For `O=S(=O)(Nc1cccc2ccccc12)c1ccc(-c2cnc(C3CC3)o2)cc1`, the growth with NCI-H23 lung is 23.2%; in the assay with NCI-H226 lung, 64.6%; in the assay with NCI-H322M lung, 40.4%; with HOP-62 NSCLC, 39.3%; in the assay on NCI-H460 lung it was 11.2%; in the assay with NCI-H522 lung, 21.9%. In addition, the growth was 27.2% in the assay with A549/ATCC NSCLC, 50.2% with 786-0 renal and 9.76% (active) in the assay on COLO 205 colon.

Regarding `Cc1ccc(-n2c(/C=C3\C(=O)Nc4ccccc43)ccc2CO)cc1`, the growth was 80.6% in the assay with NCI-H23 lung; 88.2% in the assay on NCI-H226 lung; 103% in the assay on NCI-H322M lung; 72.8% in the assay on HOP-62 NSCLC; 80.3% in the assay with NCI-H460 lung; 73.6% in the assay on NCI-H522 lung. Also, the growth was 71.3% with A549/ATCC NSCLC, 101% in the assay on 786-0 renal and 91.5% in the assay on COLO 205 colon.

For the compound `C#C[C@]1(O)CC[C@H]2[C@@H]3CC=C4c5sc(-c6ccc7c(c6)OCO7)nc5CC[C@]4(C)[C@H]3CC[C@@]21C`, the growth with NCI-H23 lung was 6.36% (active); in the assay with NCI-H226 lung, 32.3%; with NCI-H322M lung it was 37.1%; in the assay with HOP-62 NSCLC, 11.2%; in the assay with NCI-H460 lung, -26.2% (active); in the assay with NCI-H522 lung, 2.16% (active). For the same compound, the growth with A549/ATCC NSCLC was 6.31% (active); in the assay with 786-0 renal it was -28.9% (active); in the assay on COLO 205 colon, 51.9%.

For `CCCn1cnc2c(c1=N)C(c1ccc(OC)cc1)c1sc3c(C)cccc3c1O2` (stereo unspecified), the growth with NCI-H23 lung was 23.1%; in the assay on NCI-H226 lung it was 63.8%; with NCI-H322M lung, 45.3%; in the assay with HOP-62 NSCLC, 43.6%; in the assay with NCI-H460 lung, 6.21% (active); in the assay on NCI-H522 lung, -3.75% (active). Besides, the growth is 29.2% in the assay on A549/ATCC NSCLC, 31.1% in the assay with 786-0 renal and 7.69% (active) in the assay with COLO 205 colon.

`Cc1ccc(CSc2nc(-c3ccc(Cl)cc3)c(C#N)c(N3CCOCC3)n2)cc1`: the growth in the assay with NCI-H23 lung was 95%; with NCI-H226 lung, 94.4%; in the assay on NCI-H322M lung it was 103%; in the assay with HOP-62 NSCLC, 110%; with NCI-H460 lung, 96.2%; in the assay on NCI-H522 lung, 78.4%. The growth in the assay on A549/ATCC NSCLC is 91.8%; in the assay on 786-0 renal, 87.5%; with COLO 205 colon, 125%.

On to `CNC1CCc2c(sc(NC(=O)c3ccc(C(C)(C)C)cc3)c2C(N)=O)C1` (stereo unspecified), for which the growth is 74.3% in the assay with NCI-H23 lung; 77.3% with NCI-H226 lung; 66.4% with NCI-H322M lung; 38.4% in the assay on HOP-62 NSCLC; 2.17% (active) in the assay with NCI-H460 lung; 61.6% in the assay on NCI-H522 lung. Also, the growth with A549/ATCC NSCLC is 31%; with 786-0 renal, 24.9%; in the assay on COLO 205 colon it was -47.1% (active).
